Screening results: PubChem, several laboratories
NPR2 activator: human GC-B receptor activators, primary screen, HEK293 GC-B cells, cGMP TR-FRET, EC30 CNP. 0.11% of 370,000 active. AID 1920062, 2024. Atrial natriuretic peptide receptor 2 (Homo sapiens), P20594. activation, % at 10 µM. 0% at EC30 CNP, 100% saturating CNP;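 active means activation at 10 µM reaching about 35% in either raw or pattern-adjusted values, limit read from the data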
GC-A act: GC-A stimulated cGMP production enhancers – HEK293 GC-A cells, cGMP TR-FRET, EC30 ANP, primary screen | Atrial natriuretic peptide receptor 1 (Homo sapiens), P16066 | 0% at EC30 ANP, 100% saturating ANP | activation, % at 10 µM | 0.14% of 370,000 active | AID 1671463, 2021; in the data active means activation above about 40%
ALR H2O2 inh: inhibitors of human ALR sulfhydryl oxidase, primary screen, biochemical, H2O2 detection, HRP-luminol luminescence, single point; FAD-linked sulfhydryl oxidase ALR (Homo sapiens), P55789; purified ALR, DTT oxidation; inhibition, % (test concentration not listed); 3.8% of 290,000 active; AID 485317, 2010;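 active means mean replicate inhibition above about 79%, with every replicate also reaching it, limit read from the data; inconclusive means only one of the two criteria met; inactive means mean below limit and not every replicate reaching it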
Target sequence (P55789 whole entry, looked up): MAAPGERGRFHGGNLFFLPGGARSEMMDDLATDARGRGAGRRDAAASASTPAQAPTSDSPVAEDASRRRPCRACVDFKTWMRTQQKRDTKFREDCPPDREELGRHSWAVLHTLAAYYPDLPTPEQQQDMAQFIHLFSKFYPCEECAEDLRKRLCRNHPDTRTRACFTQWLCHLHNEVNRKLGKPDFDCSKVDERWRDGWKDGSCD
HDAC3 inhib: HDAC3 deacetylase inhibitors, primary screen, biochemical, fluorescence, cell-free homogeneous | Histone deacetylase 3 (Homo sapiens), O15379 | recombinant HDAC3, fluorogenic peptide/trypsin coupled | inhibition, % at 8.3 µM | 0.15% of 320,000 active; in the data active means inhibition above about 26%, passing the limit was not always enough; inconclusive means no clear call, values can overlap the other calls
An asterisk follows results filed as active; ? = inconclusive; . = not tested or not shown. The sample as a whole holds a higher share of hits than the screen did.

SMILES	NPR2 activator	GC-A act	ALR H2O2 inh	HDAC3 inhib
O=C(NC1CC1)C1Nc2ccc(OC(F)(F)F)cc2C2C=CCC12 (centres undefined)	-1.2	1.5	7.8	3.3
Cc1ccc(C(=O)CC(SCC(=O)O)c2ccc([N+](=O)[O-])cc2)cc1 (centres undefined)	-11.8	17.3	98.6*	8.5
C(=N\N(c1ccccc1)c1ccccc1)/c1ccc2c(c1)OCO2	-3.2	0.3	-4.7	0.2
COC(=O)[C@]12C[C@H](CC(=O)NCc3ccc(OC)c(OC)c3)C(=O)N(Cc3cccc4ccccc34)C1=C[C@H](C(C)(C)C)O[C@@H]2C	5.2	-3.6	.	.
Fc1cccc(Cl)c1-c1nnc2ccc3ccccc3n12	0.0	2.6	98.3*	1.3
CCc1cc(C(=O)NC2CCCc3c2cnn3-c2ccc(F)cc2F)no1 (centres undefined)	-3.4	7.0	.	.
CCOc1ccc(-c2nc(=S)[nH][nH]2)cc1	-1.0	1.3	.	.
COc1ccccc1-n1cc(-c2ccccc2)[nH]c1=S	4.2	-2.1	50.2	4.3
COc1cc(/C=N/N(C)c2ccccc2)ccc1O	-4.1	-1.1	98.9*	6.6
Cn1c(-c2ccccc2)cnc1SCC(=O)N1CCCCC1	-9.8	0.1	99.9*	5.8
Cc1ccc(C(=O)C2=C(O)C(=O)N(Cc3cccnc3)C2c2ccc(Cl)c(Cl)c2)o1 (centres undefined)	.	.	87.6*	8.2
CCCOc1ccc(F)cc1-c1cc(C(=O)Nc2ccc(OC)cc2C)[nH]n1	62.2*	58.0*	.	.
Cc1ccc(S(=O)(=O)n2cnc3ccccc32)cc1	3.0	5.6	-8.2	1.2
O=C1COc2ccc(S(=O)(=O)Nc3cccc(Cl)c3)cc2N1	-3.4	5.9	8.6	6.3
Cc1ccsc1C(=O)N1CCC1(C)C(=O)NCCC#N (centres undefined)	2.0	1.7	.	.
CC(/C=C1\SC(=S)N(NS(=O)(=O)c2ccccc2)C1=O)=C\c1ccccc1	-8.9	-2.5	97.7*	4.4
CN(C)CCCn1c(SCC(=O)Nc2nc(-c3cccc(Br)c3)cs2)nc2ccccc2c1=O	-3.0	-3.8	99.2*	12.3
CN(C)CCCN1c2ccccc2Sc2ccc3ccccc3c21	-16.2	-25.4	.	.
CCCCSc1nc2ccc(Nc3nc(N4CCOCC4)nc(N4CCOCC4)n3)cc2s1	-10.3	-4.1	89.9*	-1.9
CCOC(=O)[C@]12CCCC3=C1N(CCC3)C(=O)[C@@H](CC(=O)N1CCN(C(=O)C3CC3)CC1)C2	6.9	1.6	.	.
CCCc1nnc(NC(=S)Nc2ccccc2)s1	0.8	-0.5	0.0	-5.6
CN1CCSc2ccc(C(=O)NCc3cccc(F)c3)cc21	-0.8	0.0	92.3*	-54.0
O=C(N/N=C/c1ccco1)c1cccc(N2Cc3ccccc3C2)c1	-7.1	-9.2	-6.6	-0.2
CCOc1cccc(CN2CCCC(C(=O)Nc3ccc(-c4ccn[nH]4)cc3)C2)c1O (centres undefined)	-0.7	-4.4	80.4*	-4.7
CC1C(=O)N(Cc2cn(CCC3OCCO3)nn2)CCS(=O)(=O)N1Cc1ccc(-c2ccc(Cl)cc2)cc1 (centres undefined)	-8.6	49.3*	.	.
SMILES	NPR2 activator	GC-A act	ALR H2O2 inh	HDAC3 inhib
CCN1C(=O)/C(=C/C=C2/CCCN2C)OC1=S	-6.7	-6.4	97.9*	?
COC(=O)C(C)Sc1n[nH]c(=S)s1 (centres undefined)	8.1	2.0	32.9	31.2*
C/C(=N\Nc1nc2ccccc2[nH]1)c1ccc2c(c1)OCCO2	-7.8	-2.8	98.7*	?
COc1ccc(CCNC(=O)c2sc(=S)n(C)c2N)cc1	1.0	3.1	3.7	-5.7
CC1CC(C)CN(S(=O)(=O)c2ccc3oc(=O)ccc3c2)C1 (centres undefined)	-0.1	-2.9	-2.0	3.2
CCN(CCCNC(=O)C1CCC(=O)N1Cc1ccc(F)cc1)c1cccc(C)c1 (centres undefined)	-0.2	-9.8	99.3*	7.4
COc1cc(C)c(NC(=S)Nc2cccc(Cl)c2C)cc1OC	-0.1	3.4	91.1*	10.1
CC(=O)c1cccc(NC(=O)CSc2nc3ccccc3c(=O)n2CCCN2CCOCC2)c1	-5.5	1.6	14.1	3.5
CCc1ccc(/C=C/C(=O)c2cc(Br)ccc(=O)c2O)cc1	-2.2	-7.4	35.8	-4.2
Cc1cccc(CS(=O)(=O)c2nnc([C@H](Cc3ccccc3)NC(=O)OC(C)(C)C)o2)c1	.	.	60.0	60.7*
CC(Nc1ccc(Cl)cc1)c1cc(Cl)ccc1O (centres undefined)	-22.5	-22.8	99.1*	6.6
